The record followed here is PubChem BioAssay (EPA / NIEHS).

SMILES strings stand for the structures. Calls of active or inactive are those of the source. Rule for the calls: active = hit-call score of the fitted dose curve at least 0.9, where 1 is the maximum; inactive = score below 0.9.

The experiment in a line: CCTE_Shafer_MEA_acute_cross_correlation_HWHM: CCTE's Neural Acute Assay for Cross Correlation at Half Width at Half Maximum, Shafer Lab (AID 2284026). On the procedure: CCTE_Shafer_MEA_acute assay is conducted using Axion Biosystems 48 well microelectrode array (MEA) plates and Maestro recording system. Each well of the MEA plate contains a grid of 16 microelectrodes embedded in the culture surface. Electrically active cells, such as neurons, can be cultured over the electrodes, and electrical activity in these cells can be recorded extracellularly. The spontaneous firing of neurons is captured from each electrode on a microsecond timescale providing both temporally and spatially precise data. […] The CCTE_Shafer_MEA_acute assay uses primary cultures of rat cortical neurons. As these cultures mature over time, neural networks develop functional activity and form cohesive networks in which electrical activity can be highly coordinated. Baseline 40-minute recordings are made on days post-plating 13 or 15, followed by a secondary 40-minute recording after chemical exposure.CCTE_Shafer_MEA_acute_cross_correlation_HWHM is a component of the CCTE_Shafer_MEA_acute assay. It measures the distance along the x-axis (phase lag) from the left half maximum height to the center of the cross-correlogram of action potential firing during a recording in a microelectrode array (MEA) using Axion Biosystems Maestro 768 channel amplifier with the AxIS adaptive spike detector. Smaller values indicate a narrower correlogram (greater synchrony). The recordings before and after chemical treatment are used to calculate a percent change in the half width at half maximum of the cross-correlogram in each well.Data from the assay component CCTE_Shafer_MEA_acute_cross_correlation_HWHM was analyzed into 1 assay endpoint. This assay endpoint, CCTE_Shafer_MEA_acute_cross_correlation_HWHM, was analyzed in the negative analysis fitting direction relative to DMSO as the negative control and baseline of activity. Using a type of functional reporter, gain or loss-of-signal activity can be used to understand electrical activity.
Spontaneous activity in the cortical cultures was recorded using an Axion Biosystems Maestro 768 channel amplifier and Axion Integrated Studios (AxIS) v1.8 (or later) software. The amplifier recorded from all channels simultaneously (gain = 1200 x; sampling rate = 12.5 kHz/channel): raw signals were filtered with a Butterworth band-pass filter (300-5000 Hz), which filters out slower local field potentials leaving only fast potentials, i.e., "spikes", arising from extracellular currents associated with action potentials (Pine 2006; Wheeler and Nam 2011). On-line spike detection of filtered signals was conducted with the AxIS adaptive spike detector, using a threshold of 8x the root mean squared (rms) noise on each channel. Any electrodes with rms noise levels greater than 5 uV were grounded (e.g., no data were recorded). Once grounded, an electrode was grounded for the duration of the experiment. All recordings were conducted at 37 C. Wells were deemed usable if on the day of the exposure >/= 10 electrodes were active (defined as >/= 5 spikes/min). On DIV 13 or 15, a minimum of three wells from one cortical culture preparation were treated with each compound (0.03-40 uM). Prior to recording baseline activity, each mwMEA plate was placed in the Maestro at 37 C and allowed to sit for 20 min while firing rates stabilized. Baseline activity (40 min) was recorded before the addition of each compound. An additional 40 min of spontaneous activity was recorded in the presence of each compound. Changes in network parameters relative to baseline were assessed following compound treatment.
Regarding `CC(C)(c1ccc(O)cc1)c1ccc(O)cc1`, the AC50 was 28.6 µM (active). On to `CC(C)CCCCCCc1ccc(O)cc1`, for which the concentration at half-maximal activity (AC50) is 20 µM (active). With `CSC(=O)c1cccc2nnsc12`, the outcome was inactive.

Turning to `O=C(c1ccc(O)cc1O)c1ccc(O)cc1O`, the molecule was called inactive. Consider `CCCN(CCC)c1c([N+](=O)[O-])cc(C(F)(F)F)c(N)c1[N+](=O)[O-]`, for which the molecule was called inactive. Take `O=C(Nc1ccc([N+](=O)[O-])cc1Cl)c1cc(Cl)ccc1O`: the AC50 was 1.08 µM (active).

On to `O=C(c1ccccc1)C1CCCCC1`, for which the AC50 is 8.12 µM (active). On to `CCNc1nc(N)nc(Cl)n1`, for which the result was inactive. With `C#CCOC(=O)[C@@H](C)Oc1ccc(Oc2ncc(Cl)cc2F)cc1`, the molecule was called inactive. For `OB(O)O`, the result was inactive. In the case of `CC(C)(C)[C@@H](O)[C@@H](Cc1ccc(Cl)cc1)n1cncn1`, the molecule was called inactive. In the case of `CCCCC(CC)CN1C(=O)C2C3C=CC(C3)C2C1=O` (centres undefined), the result was inactive. As to `COC(=O)c1ccccc1C(=O)O`, the outcome was inactive. On to `O=C(O)c1ccccc1`, for which the call was inactive. As for `C=CCOC(Cn1ccnc1)c1ccc(Cl)cc1Cl` (centres undefined), the AC50 was 5.57 µM (active).

Regarding `Cc1nn(C)c(Oc2ccccc2)c1C=NOCc1ccc(C(=O)OC(C)(C)C)cc1`, the concentration at half-maximal activity (AC50) is 4.36 µM (active). On to `N#CSCSc1nc2ccccc2s1`, for which the half-maximal activity concentration (AC50) was 23.9 µM (active). On to `CC1(C)C(C=C(Cl)Cl)C1C(=O)OCc1cccc(Oc2ccccc2)c1` (centres undefined), for which the molecule was called inactive. `Oc1ccc(C(c2ccc(O)cc2)C(Cl)(Cl)Cl)cc1`: the half-maximal activity concentration (AC50) is 6.85 µM (active).

For orientation: AC50 means the concentration at which the activity in the assay is half-maximal.
